Data published in PubChem BioAssay AID449762 (Southern Research Specialized Biocontainment Screening …, 2010).
Out of some 330,000 compounds screened, about 1,900 (0.58%) were called active. Another 4% or so got no clear call; they are omitted. Only a sample is shown. Results with a measured potency or affinity are listed apart. Values without a mark were called inactive. No stated cut-off is given here; in the data, inconclusive means inhibition above about 70% without an active follow-up result; inactive means below that.

assay: M. tuberculosis growth inhibition, HTS (AID 449762);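 further: bacterial growth assessed after seven days of incubation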; conditions: M. tuberculosis H37Rv growth inhibition, 7H9 media; at 25 µM; stronger effect = higher value

SMILES	inhibition [%]
CCCCCCN1Cc2ccccc2C1	3.68
O=c1ccsn1Cc1ccccc1	2.59
c1ccc(CCNCCCOc2cccc3ccccc23)cc1	40.1
Cc1ccc(OCCCCNC(C)c2ccccc2)c(C)c1 (stereo not given)	7.81
C#CCNC(=O)C1=C[C@H](c2ccc3c(c2)OCO3)C[C@H](OCc2ccc(CO)cc2)O1	6.55
COc1ccccc1N1CCN(CC(=O)Nc2nc(C)c(C(=O)N(C)C)s2)CC1	0.78
CN1CCN(c2nc(-c3cc4ccccc4o3)cs2)CC1	1.67
Nc1nc(-c2cc3ccccc3o2)cs1	27.5
COc1ccc2[nH]c(C)c(CCN(Cc3cccs3)C(=S)Nc3ccccc3)c2c1	-7.77
CCCCn1cnc2c1c(=O)n(CC(=O)c1cc(C)n(C)c1C)c(=O)n2CC(C)C	5.57
Cc1ccc(CN2CCN(Cc3ccc4c(c3)OCCO4)CC2CCO)cc1 (stereo not given)	-5.47
O=C(c1nc2ccccc2[nH]1)c1ccccc1[N+](=O)[O-]	13
c1ccc(N(c2ccccc2)c2nc(-n3ccnc3)nc(-n3ccnc3)n2)cc1	-9.38
CN(c1ccccc1)c1nc(-n2ccnc2)nc(-n2ccnc2)n1	5.05
CCCCNc1nc(-c2ccccc2)nc(-n2ccnc2)n1	10
COc1nc(N(c2ccccc2)c2ccccc2)nc(-n2ccnc2)n1	34.2
COC(=O)c1ccc(C2c3c(oc4ccc(F)cc4c3=O)C(=O)N2CCO)cc1 (stereo not given)	-6.43
COc1ccccc1NC(=O)c1ccc2nsnc2c1	5.74
CCN1C(=O)C(CC(=O)NCCc2ccccc2)N(NC(=O)c2cccnc2)C1=S (stereo not given)	12
Clc1ccccc1N=C1SCCS1	-6.64
CSc1ncccc1C(=O)N(C)CC(=O)Nc1ccc(Cl)c(C(F)(F)F)c1	-3
COc1ccccc1N1CCN(C(=O)C2CCN(S(=O)(=O)c3ccc(F)cc3)CC2)CC1	-1.53
CC(=O)Nc1cc(C(=O)N2CCc3ccccc3C2)ccc1Sc1ccc(Cl)cc1	2.06
Cc1nc2c(C)cccn2c(=O)c1NC(=O)c1cccs1	-5.13

SMILES	inhibition [%]
C=CCNc1oc(-c2ccc(Cl)cc2)nc1C#N	47.3
C=CCNc1oc(-c2ccc(OC)cc2)nc1C#N	4.44
NS(=O)(=O)c1ccc(NC(=O)CSc2nnc(Cc3cccs3)n2-c2ccccc2)cc1	10.1
O=C(/C=C/c1ccccc1)N1CCN(c2ccccn2)CC1	-12.8
O=C1/C(=N\S(=O)(=O)c2cccs2)C([n+]2ccccc2)=C([O-])c2ccccc21	-2.62
CCc1cc[n+](C2=C([O-])c3ccccc3C(=O)/C2=N\S(=O)(=O)c2cccs2)cc1	2.09
CCCCC1(C(=O)OCC)CC(CN2CCOCC2)OC1=O (stereo not given)	-5.65
CN1CCN(c2ccc(NC(=O)c3cccs3)cc2)CC1	0.58
COC(=O)C1=C(C)Nc2[nH]c(=S)[nH]c(=O)c2C1c1ccc(OC)cc1 (stereo not given)	-7.09
O=C(O)COc1ccc(/C=N/Nc2nc(Nc3ccccc3)nc(N3CCCCC3)n2)cc1	23.6
COc1cc(/C=N/Nc2nc(Nc3ccccc3)nc(N3CCCCC3)n2)ccc1OCC(=O)O	58.2
N/C(=N\OC(=O)CC1CCCCC1)c1ccc([N+](=O)[O-])cc1	-1.51
CCOCCCn1c(=N)c(C(=O)NCc2ccc3c(c2)OCO3)cc2c(=O)n3cccc(C)c3nc21	68.2
CCCn1c(=N)c(C(=O)NCC2CCCO2)cc2c(=O)n3cccc(C)c3nc21 (stereo not given)	-2.2
Brc1ccc(-c2csc(Nc3nc(-c4ccc(Br)cc4)cs3)n2)cc1	8.54
Brc1ccc(-c2csc(-c3ccncc3)n2)cc1	36.4
Cc1ccc(NC(=S)N2CCN(c3ccccn3)CC2)c(C)c1	5.35
Cc1c(N=NC2=C(O)CC(C)(C)CC2=O)cc2c(c1[N+](=O)[O-])C(C)(C)CC2(C)C	6
O=[N+]([O-])c1ccc(Nc2ccc(F)cc2)nc1	-2.27
COc1ccc(NC(=O)COC(=O)c2cc3c(s2)CCC3)cc1	9.83
NC(=O)c1ccc(NC(=O)COC(=O)c2cc3c(s2)CCC3)cc1	6.74
CCN1CCN(c2nc(C)c3c(n2)CC(C)CC3=O)CC1 (stereo not given)	11.3
COC(=O)c1ccc(COc2cc([N+](=O)[O-])cc3cccnc23)cc1	3.92
COC(=O)c1ccc(COc2cc([N+](=O)[O-])cc3cccnc23)o1	-2.4

SMILES	inhibition [%]
O=C(CN1c2ccccc2Sc2ccccc21)N/N=C/c1ccc(Cl)cc1Cl	4
COc1ccccc1C(=O)NNC(=O)C12CC3CC(CC(C3)C1)C2	-6.93
Cc1cc(C)c2c(CN3CCN(Cc4ccccc4)CC3)cc(=O)oc2c1	0.88
Cc1ccc2c(CN3CCN(Cc4ccccc4)CC3)cc(=O)oc2c1C	3.31
Fc1ccccc1N1CCN(C(c2ccncc2)c2nnnn2C2CCCC2)CC1 (stereo not given)	-0.2
O=C(NCCO)c1cccc(S(=O)(=O)N2CCCCC2)c1	-4.67
CC1CC(C)CN(C(=O)CN2C(=O)NC3(CCCCCC3)C2=O)C1 (stereo not given)	6.02
N#Cc1c(SCC(=O)OCc2ccccc2)nsc1SCC(=O)OCc1ccccc1	14.1
CSc1snc(SCC(N)=O)c1C#N	-0.39
CC(=O)CSc1nsc(SCC(C)=O)c1C#N	-3.69
COC(=O)CSc1nsc(SCC(=O)OC)c1C#N	-0.76
CCC(C)N(C(=O)COC(=O)c1nc2nc(C)cc(C)n2n1)C1CCS(=O)(=O)C1 (stereo not given)	5.26
CCCOc1ccc(CC2CCC(=O)NC2=O)cc1 (stereo not given)	5.69
COc1ccc(CNS(=O)(=O)c2ccc3c(c2)NC(=O)C(C)S3)cc1 (stereo not given)	6.65
CCc1c(C)sc(NC(=S)N2CCN(S(C)(=O)=O)CC2)c1C(=O)OC	0.54
CCc1c(C)sc(NC(=S)N2CC(C)OC(C)C2)c1C(=O)OC (stereo not given)	3.86
CCN(CC(=O)NCc1ccc(Cl)cc1)C(=O)CN1C(=O)NC(C)(c2ccccc2)C1=O (stereo not given)	-3.75
CCC(C)NC(=O)c1cn(-c2cccc(OC)c2)c(=O)c2ccccc12 (stereo not given)	4.02
CCOC(=O)C(C)NC(=O)c1cn(-c2ccc(OC)cc2)c(=O)c2ccccc12 (stereo not given)	3.17
N#C/C(C(N)=O)=C1/SC=C(c2ccccc2)N1c1ccccc1	-6.75
NS(=O)(=O)c1ccc(NC(=S)NC(=O)c2ccc(Br)o2)cc1	-3.72
Cc1ccc(S(=O)(=O)NC(=O)Nc2ccc(C)cc2C)cc1	-6.63
Cn1c(=O)c2c(ncn2CC(=O)Nc2ccc(N3CCOCC3)cc2)n(C)c1=O	-5.62
O=C(O)CN=CC1=C(O)CC(c2ccccc2)CC1=O (stereo not given)	4.73

SMILES	inhibition [%]
N/C(Cc1ccc(Cl)cc1)=N\OC(=O)c1ccc2ccccc2c1	0.18
N/C(Cc1ccc([N+](=O)[O-])cc1)=N\OC(=O)c1ccc([N+](=O)[O-])cc1	44.8
CCCCn1c(N)c(N(CCOC)C(=O)c2cccc(S(=O)(=O)N3CCCCCC3)c2)c(=O)[nH]c1=O	-2.07
CC(=O)Oc1ccc(C#C/C=C2\c3ccccc3C(=O)N2c2ccccc2)cc1	22.6
CC(=O)Oc1cccc(N2C(=O)c3ccccc3C2=O)c1	-13.4
Cc1nc2c(cc1NC(=O)C(C)(C)C)nc(C)n2Cc1ccccc1	-8.25
Nc1ccc2oc(-c3ccccc3Cl)cc(=O)c2c1O	-3.11
O=c1cc(-c2ccccc2Cl)oc2cccc(O)c12	1.24
COc1ccccc1N(CC(=O)NCCSC(C)(C)C)S(C)(=O)=O	2.68
COc1ccc2oc(C(=O)c3ccccc3)c(NC(=O)CN3CCN(C)CC3)c2c1	15.4
CN1CCN(CC(=O)Nc2c(C(=O)c3ccccc3)oc3ccccc23)CC1	3.75
COC(C[C@@H]1O[C@H]1C(=O)COCc1ccccc1)OC	-5.79
O=C(Cn1ccc([N+](=O)[O-])n1)NCc1cccnc1	4.03
CCCCSC1(SCCCC)N=C(N)C2(C#N)C(c3ccccc3)NC(C)=CC12C#N (stereo not given)	-0.17
CCC(=O)Nc1cccc2ccccc12	-0.62
CCCC(=O)Nc1ccccc1NC(=O)CCC	0.31
COc1ccc(C(=O)N(c2ccc(OC)cc2)S(=O)(=O)c2cccs2)cc1	4.22
NC(=O)CSc1nc2cc(Cl)ccc2c(=O)n1C1CCCCC1	-1.2
COc1ccc(-c2cc3c(=O)n(CC(=O)NCc4ccccc4OC)ncn3n2)cc1	-8.29
C/C(=N/NC(=O)c1cccs1)c1ccc(N2CCOCC2)cc1	-6.32
CC1(c2cccc([N+](=O)[O-])c2)CC(C)(C)N(C(=O)c2ccccc2)c2ccccc21 (stereo not given)	1.14
CC(=O)N1c2ccccc2C(C)(c2ccccc2)CC1(C)C (stereo not given)	-5.59
Cc1cc(C)c(S(=O)(=O)c2ccccc2C)c(SCC(C)C)n1	11
